Source: the supplement of paper PMC6555819

Tests used:
Test in all cases: PBM binding z-score (relative to random genomic background probes); higher = stronger binding; sequences stand for … in GC…GCGATTGACAGCGTAGAATGAAGG
[1] = system: RARb homodimer (NR concentration 270 nM)
Summary of the method: (§1)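 Ligand-free nuclear receptor dimers were bound for 1 h to custom Agilent 4×180K protein-binding microarrays. Detection used antibodies against each partner (one per run). Binding z-scores rest on regression-normalized fluorescence, with random background probes as the reference.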

[2] = system: RARg:RXRa (NR concentration 270 nM, RXRa partner concentration 90 nM)
Summary of the method: as §1

[3] = system: RARg homodimer (NR concentration 270 nM)
Summary of the method: as §1

[4] = system: RXRa DBDmut IVT, anti-RXR (DBD mutation: RXRa K156A/R161A, NR concentration 90 nM)
Summary of the method: as §1

[5] = system: RXRa homodimer (NR concentration 180 nM)
Summary of the method: as §1

[6] = system: THRa:RXRa (NR concentration 90 nM, RXRa partner concentration 90 nM)
Summary of the method: as §1

[7] = system: THRa homodimer (NR concentration 90 nM)
Summary of the method: as §1

[8] = system: VDR homodimer (NR concentration 270 nM)
Summary of the method: as §1

Sequence | PBM binding z-score [1] | PBM binding z-score [2] | PBM binding z-score [3] | PBM binding z-score [4] | PBM binding z-score [5] | PBM binding z-score [6] | PBM binding z-score [7] | PBM binding z-score [8]
CCTACTGGGCCATTCAGAGGTCATTGAACATATG | 4.05 | 4.74 | 3.46 | 1.03 | 4.17 | 3.33 | 1.65 | 4.01
CCTCGGAGGACAGAAGGTCAGAGGTGTCCGCTTT | 3.67 | 3.28 | 2.68 | 0.0335 | 1.71 | 2.19 | -0.0182 | 0.148
GCTTGTAGATGAAGGTTAAGAAAGACTAAGCTAA | 0.181 | 0.18 | 0.177 | -0.235 | 0.368 | 0.351 | -0.694 | -0.443
ATCTCTAGGTAAAGATAGTTGAGTGAATGCAAAT | -0.216 | 0.504 | 0.43 | 0.115 | 0.0675 | 0.495 | 0.0736 | 0.275
CCTGCTAGGTCAATGGTCCGCTAAAGCAGCTCGC | 2.71 | 3.34 | 3.91 | 1.71 | 1.57 | 2.19 | 0.549 | -0.203
GCAGAAAGGTGAAACGCAGGTAACTCAGGGTGGC | 1.55 | 3.22 | 1.84 | 0.00146 | 2.31 | 2.25 | -0.396 | -0.808
TAGGCTAGGTCATGCGGGCCAGTATAGTGTCGGC | 3.1 | 3.73 | 4.44 | 0.47 | 3.14 | 2.77 | 0.748 | 0.519
CCTCGGAGGACAGAAGGTCAGAGCGGTCCGCTTT | 3.61 | 3.59 | 3.6 | 0.0416 | 1.82 | 2.35 | -0.136 | 0.0325
TCTTGTAGATCAATAGAGGTTAATAAAGTGCGCT | 1.15 | 0.715 | 0.545 | 0.551 | 1.33 | 2.36 | -0.525 | 0.459
GCTATTAGTTGAAAGCGCAACCGAATGATTCTCG | -0.696 | -0.258 | -0.0474 | 0.445 | -0.166 | -0.508 | -0.515 | -0.738
TATCCTAGGTCATGGGCCAGTATACCACGCGAAC | 3.35 | 4.47 | 5.04 | 0.933 | 3.99 | 3.54 | 2.41 | 1.05
AGAATGAGGATATACGTAGATCAGGGAAGAAAGT | -0.46 | 0.0404 | 0.424 | -0.474 | -0.0531 | 0.415 | -0.039 | -0.0995
AGAATGAGGTTACCAAAGAGCAGGGAAACGCTTG | 0.563 | 1.8 | 1.43 | 0.987 | 2.24 | 2.73 | 0.573 | 0.0969
ATCTCTAGGTAAAAGTTCAGGGAATCCCGAGGAT | 2.58 | 2.3 | 2.18 | 0.858 | 2.15 | 1.54 | 0.461 | 1.7
TCATCTAGGTAATACAGGTGAAAGTCGGCATCTA | 0.692 | 0.578 | 0.298 | 1.24 | 0.959 | 1.07 | 0.275 | 0.373
CGGCAAAGTTCAAGGTAACGTAACAGAAAGCAGC | 3.52 | 5.32 | 6.01 | 4.49 | 4.62 | 2.79 | 0.581 | 2.71
CATACTAGGTCAAGAGGTCAAAGTCCGCTTCCCG | 5.69 | 8.1 | 7.68 | 3.2 | 8.08 | 4.5 | 2.62 | 4.64
ACTAGTTGGTCAGCTGAGGTCACACGCAATTCGG | 4.17 | 4.1 | 4.4 | 1.4 | 4.02 | 5 | 5.12 | 3.63
TAGCCTAGGTCAGATCGGGACAGTATACGCTATA | 2.11 | 2.85 | 3.78 | -0.412 | 1.76 | 4.67 | 0.686 | -0.152
TCATATAGGTAAAAGGTGAAGGTCGGTGTGGTAA | 2.64 | 2.21 | 1.23 | 1.73 | 3.05 | 1.94 | 1.05 | 0.941
AGAACGAGGGCAATGAGTTGATCGCACGGGTGGC | 0.965 | 0.967 | 1.42 | 2.25 | 0.774 | 1.14 | -0.233 | 3.08
TAGCCTAGGTCATGGGGGCCAGTATAGTGTCGGC | 3.76 | 4.91 | 4.98 | 0.677 | 3.54 | 3.64 | 2.29 | 1.94
TCAGACAGGTGAAGGTAGCTCAGGTACGCAGTCG | 0.62 | 0.413 | 0.456 | 1.13 | 0.741 | 0.667 | 0.148 | -0.026
TGTCAAAGTTCACAGGTAACGTAAGTATCCACAC | 4.22 | 5.7 | 5.98 | 3.69 | 5.48 | 2.53 | -0.165 | 3.53
CCTAGTTAGTCAAGGTCACACACGCTATAGGTAC | 4.28 | 4.36 | 4.31 | 2.45 | 4.3 | 4.27 | 4.29 | 3.3
TCTTGTAGATCAAAGGTTACGAAAGCCGAAGCCT | 1.9 | 2.29 | 1.06 | 0.663 | 3.64 | 1.66 | -0.301 | -0.125

Sequence | PBM binding z-score [1] | PBM binding z-score [2] | PBM binding z-score [3] | PBM binding z-score [4] | PBM binding z-score [5] | PBM binding z-score [6] | PBM binding z-score [7] | PBM binding z-score [8]
CCGACTGGGGCAAGGTTACCATCACGCACAGCCA | 1.61 | 1.08 | 1.33 | -0.402 | 1.18 | 1.22 | 0.274 | -0.0347
TATACAGGGCCAAAGGCCAGAGTACGAATGTCGA | 1.12 | 1.16 | 1.47 | -0.775 | 0.74 | -0.149 | -0.814 | 0.291
CAAACTAGGTTAAGAGGTCAAAGTCCGCTTCCCG | 4.7 | 5.88 | 5.15 | 2.2 | 6.79 | 3.89 | 1.83 | 4.48
AGATCGAGGGCACGCTGAGTTGATAGCAGAGTAG | 0.796 | 1.71 | 1.86 | 1.57 | 0.933 | 1.63 | -0.107 | 1.65
CGTCCAAGGTCAGGGTCAGTGAAAGAGACTCGAA | 4.57 | 5.67 | 6.48 | 2.75 | 5.14 | 3.9 | 2.66 | 2.19
GATACAGGGTCAGCTAGAGGCCAGAGGATGGAAA | 3.55 | 6.91 | 4.81 | 1.22 | 4.69 | 2.93 | 0.198 | 0.847
ACTAGCAGGCCAAGTTTGGGTCACTAAAACAAAG | 2.17 | 2.1 | 1.53 | -0.281 | 0.88 | 2.52 | 0.917 | 0.383
CGCACTAGGTCAGAACAGGACAGTGAAGGATGAT | 2.18 | 2.44 | 3.31 | 0.675 | 1.34 | 3.71 | 0.508 | -0.275
AGAATGAGGTTCAGATCAGGGAAACAGAATACAT | 0.405 | 0.907 | 0.758 | 1.63 | 1.02 | 2.61 | -0.043 | 1.03
ATCGAAAGATCGAAGGTGAGTATACCCACCCGAA | -0.186 | 0.34 | 0.489 | -0.722 | 0.765 | 0.17 | -0.601 | -0.259
CGAACTAGGTCAGAACAGGACTGTGAAGGATGAT | 1.6 | 2.33 | 2.99 | 0.646 | 1.19 | 1.97 | -0.0804 | -0.341
TAGCCTAGGTCATTCAGGGCCCAGTATAGAAAGC | 2.54 | 3.96 | 4.34 | 1.96 | 3.13 | 3.47 | 0.59 | 1.54
CAAACTAGGTCACAGAGCTCAAAGTCCGTGCGTA | 3.35 | 4.37 | 4.81 | 1.38 | 3.73 | 3.25 | 1.11 | 0.62
GCTCGGAGGAGAAGGTCAGAGCTTTGTCCGTAGA | 2.4 | 2.15 | 2.28 | -0.281 | 2.08 | 1.15 | -0.793 | -0.592
TCTAGTTGGTCAAAGGACACACACTCGAAATGCG | 1.99 | 1.75 | 2.29 | 1.09 | 1.12 | 1.59 | 1.14 | 0.435
GGAACGACGGCATTCGAGTTGATAGCATGGCGAT | -1.09 | -0.451 | -0.127 | -0.144 | -0.39 | -0.124 | -1.19 | -0.259
ATCTCTAGGTAAAGTTCGGTGAAAGATCGATAGA | 0.59 | 0.582 | 0.694 | 0.694 | 0.31 | 1.1 | 0.351 | 0.916
AGTCAAAGTTAAGGACGAGGTAACGTAAAGCACG | 0.455 | 0.647 | 0.899 | -0.752 | 0.474 | 3.19 | 2.65 | -0.263
CCTCGGAGGATAACAGGAGGTCAGAGCTGCCAGA | 2.61 | 2.32 | 2.11 | -0.476 | 1.73 | 2.4 | 0.791 | 0.96
TCTGCTAGGTCAACGATGGTGAGCTAATCTGCTA | 2.8 | 3.82 | 4.93 | 0.81 | 1.99 | 2.68 | 0.17 | -0.792
ACAGACAGCTGATGAAGGTAACTCAGGCTATCAT | -0.303 | 0.146 | 0.225 | -0.306 | 0.083 | 0.595 | -0.25 | 0.0545
ATCGTAAGGTCGACGAGGTGAGTATACACCGTTT | 2.31 | 3.18 | 3.23 | 1.37 | 3.01 | 3.89 | 2.39 | 1.63
CGTCCAAGGTCAGCAGGTCAATGAAAGCGACGTG | 5.24 | 6.59 | 6.73 | 2.62 | 5.64 | 4.03 | 2.46 | 2.23
GCCGCTAGGTCAGGTTGGTCAGCTAACGGGTACG | 2.77 | 2.62 | 3.67 | 0.508 | 1.1 | 1.81 | 0.524 | 0.312
ACAGACAGGTGAGTGAAGGTAACTGAGCTGGACG | 0.0356 | 0.592 | 0.479 | -0.622 | 0.511 | 1.75 | -0.353 | -0.218
CGTCCAAGGTCAAGATCAGTGAAAGAGACTCGAA | 3.53 | 5.63 | 6.45 | 3.61 | 5.54 | 3.58 | 1.84 | 1.6
